Screening data as filed in PubChem.
This is a sample that favours compounds with a hit; in the whole collection about 15% have one here.
Sm TGR inh – inhibitors of Schistosoma mansoni thioredoxin glutathione reductase; Potency, µM (top dose mostly 114 µM), for inactives: at the top dose activity change, negative = inhibition, usual class: inhibitors; Q962Y6; 360,000 tested, 3% active; purified TGR, DTNB reduction, TNB absorbance 405 nm; also: potency is read from the fitted curve at half-maximal effect; % is scaled to controls: 0 for no effect and ±100 for the full control effect; nearly all actives have a fitted effect of over 60% in size
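Kinetic colorimetric format: TGR-catalysed, NADPH-driven DTNB reduction monitored via TNB absorbance. Enzyme dispensed at 20 nM; compound exposure 15 min at room temperature before reaction start.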
HCMV inh – inhibitors of human cytomegalovirus | HFF cells, HCMV-luciferase reporter, 72 h; hits give low values | activity change, negative = inhibition, % at 57.5 µM | 410,000 tested, 4.5% active | AID 1259415; in the data active = activity change below about -60%; inconclusive = no clear call, values can overlap the other calls; inactive = above about -39%; also: % is scaled to controls: 0 for no effect and ±100 for the full control effect
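Human foreskin fibroblasts infected with luciferase-reporter HCMV at MOI 1 PFU/cell, compounds at two doses. Luciferase measured 72 h post infection; normalized to buffer-only basal and Salinomycin (10uM) controls.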
HCV inh – blocks hepatitis C virus; Huh7.5.1 HCVcc-Cre infection, luciferase reporter, 44 h; Potency, µM (series often up to 41.8 µM), for the others: at the highest dose activity change, negative = inhibition, hits mostly inhibitors; 340,000 tested, 3.4% active; also: potency is read from the fitted curve at half-maximal effect; % is scaled to controls: 0 for no effect and ±100 for the full control effect
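Antiviral activity was scored by luciferase reporter output from cells infected with HCVcc-Cre (~0.5 moi) in presence of compound, 44 h infection period, cells seeded 1,000/well 4 h prior.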
SARS PLpro yeast-1 – blocks SARS-CoV papain-like protease in a yeast assay; S. cerevisiae expressing SARS-CoV PLpro, growth rescue; Potency, µM (top dose mostly 32.9 µM), for the others: at the top dose activity, positive = growth rescue, hits mostly activators; 330,000 tested, 0.19% active; AID 485353; calls by dose curve; also: potency is read from the fitted curve at half-maximal effect; 0% is about no effect; nearly all actives have a fitted effect of over 55% in size
Pf growth 48h – P. falciparum growth inhibition at 48 hours (one generation); P. falciparum luciferase growth in erythrocytes, 48 h; Potency, µM (doses to about 28.7 µM), without a hit: at the highest dose activity change, negative = inhibition, most hits filed as inhibitors; AID 504832; 310,000 tested, 5.9% active; also: potency is read from the fitted curve at half-maximal effect; % is scaled to controls: 0 for no effect and ±100 for the full control effect
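Firefly luciferase activity from engineered P. falciparum reports growth; inhibitors lower the luminescent signal. Cultures contained 2% hematocrit erythrocytes at 0.1% final parasitemia.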
Pf growth 96h – P. falciparum growth inhibition at 96 hour, primary screen for plastid delayed-death inhibitors; P. falciparum luciferase reporter growth, 96 h; Potency, µM (titrated, usually from 28.7 µM), inactives show at the highest dose activity change, negative = inhibition, hits mostly inhibitors; 320,000 tested, 6.9% active; AID 504834; also: potency is read from the fitted curve at half-maximal effect; % is scaled to controls: 0 for no effect and ±100 for the full control effect
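Readout is luminescence from an integrated firefly luciferase in P. falciparum. Red cells, 2% hematocrit and 0.05% parasitemia final, were cultured with compound through two parasite generations (96 hours) at 37 C, 5% CO2.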
SARS PLpro yeast-2 – Rescues yeast growth by inhibiting SARS-CoV PLpro | shares compounds with SARS PLpro yeast-1 | yeast expressing SARS-CoV PLpro, growth phenotype rescue | calls only | 1,000 tested, 19% active; call rule not given here
CLK4 ADP-Glo – confirmation of inhibitors of human CDC-like kinase 4; shares compounds with Pf growth 48h; 65 tested, 80% active; AID 1969; Potency, µM (top dose mostly 80 µM), without a hit: top-dose activity, negative = inhibition, hits mostly inhibitors; recombinant Clk4, RS peptide, ADP-Glo luminescence
Target sequence (Q9HAZ1 whole entry, looked up): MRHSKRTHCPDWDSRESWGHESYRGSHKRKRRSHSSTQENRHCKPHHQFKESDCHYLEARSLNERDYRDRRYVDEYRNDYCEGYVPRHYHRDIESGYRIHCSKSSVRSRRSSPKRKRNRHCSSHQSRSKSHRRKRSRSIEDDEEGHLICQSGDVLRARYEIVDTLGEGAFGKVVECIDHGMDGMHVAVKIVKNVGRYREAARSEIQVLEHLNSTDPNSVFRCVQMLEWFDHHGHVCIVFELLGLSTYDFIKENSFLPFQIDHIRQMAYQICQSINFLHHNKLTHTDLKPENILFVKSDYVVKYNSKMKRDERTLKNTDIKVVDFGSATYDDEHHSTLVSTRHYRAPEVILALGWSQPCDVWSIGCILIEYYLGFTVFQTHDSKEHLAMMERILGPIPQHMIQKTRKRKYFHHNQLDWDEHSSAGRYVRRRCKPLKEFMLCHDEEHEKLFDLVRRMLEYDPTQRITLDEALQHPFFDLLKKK
CLK4 cf ADP-FP – confirmation of human CDC-like kinase 4 (CLK4) inhibitors; shares compounds with Pf growth 48h; recombinant Clk4, ADP Transcreener FP, RS peptide; Potency, µM (top dose mostly 80 µM), for the others: top-dose activity, negative = inhibition, most hits filed as inhibitors; 65 tested, 70% active; AID 1983
HCV confirm – confirmation of hepatitis C virus inhibitors; HCVcc-Cre infectious virus cell assay, luciferase, inhibition; AID 720575; Potency, µM (top dose mostly 41.8 µM), for inactives: top-dose activity, negative = inhibition, usual class: inhibitors; shares compounds with HCV inh; 640 tested, 78% active; also: potency is read from the fitted curve at half-maximal effect; nearly all actives have a fitted effect of over 80% in size
HCV host tox – counter-screen for HCV inhibitors: host cell cytotoxicity; shares compounds with HCV inh; HCV host cell line cytotoxicity counterscreen; 640 tested, 22% active; Potency, µM (doses to about 41.8 µM), without a hit: at the top dose activity change, negative = cytotoxicity, most hits filed as inhibitors;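 also: potency is read from the fitted curve at half-maximal effect; 44 h compound exposure; % is scaled to controls: 0 for no effect and ±100 for the full control effect; nearly all actives have a fitted effect of over 55% in size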
* hit, by the source's call; i = inactive; ? = inconclusive; . = no result shown. Unless noted, calls follow the shape of the dose curve; as a rule, active = well fitted curve in the direction sought with a large enough effect; inconclusive = small, poorly fitted or top-dose-only effect, or another doubt; inactive = no such curve, though single readings can be large; an effect the other way counts as inactive or inconclusive.

SMILES	Sm TGR inh	HCMV inh	HCV inh	SARS PLpro yeast-1	Pf growth 48h	Pf growth 96h	CLK4 ADP-Glo	CLK4 cf ADP-FP	others
CCN(CC)CCSc1nnc2c3cc(F)ccc3n(CC)c2n1	-7%	-27	.	.	.	.	.	.
CN(Cc1ccco1)c1ncnc2ccc(-c3ccc4c(ccn4C)c3)cc12	-8%	-99*	.	-22%	10µM*	9.3µM*	14µM*	?
OCCNC(=S)Nc1ccc(Cl)c(Cl)c1	-12%	12	0%	6%	6%	?	.	.
C=CCNCc1cccn1-c1sc2c(c1C#N)CCCC2	-29%	-22	-2%	1%	-12%	-45%	.	.
COc1cccc(-c2ccc3ncnc(NCc4cccnc4)c3c2)c1	-4%	-77*	.	6%	?	?	2.5µM*	4.5µM*
COc1cccc(C(=O)Oc2c(CN3CCOCC3)cc(Cl)c3cccnc23)c1	-13%	-78*	4.5µM*	?	4.7µM*	.	.	.	SARS PLpro yeast-2=i;HCV confirm=?;HCV host tox=?
CCCCn1c(N)c(N(CC(C)C)C(=O)CSc2nnc(C)n2-c2ccc(OC)cc2)c(=O)[nH]c1=O	-7%	-14	20%	2%	?	?	.	.
CC(=O)N1c2ccc(S(=O)(=O)NCCC(=O)Nc3ccccc3C)cc2CC1C (configuration not stated)	-2%	-28	-4%	2%	?	1%	.	.
Cc1cccc(-c2ccc3ncnc(N(C)Cc4ccco4)c3c2)c1	5%	.	.	-4%	12µM*	?	2.5µM*	3.2µM*
Cc1csc(CNc2ncnc3ccc(-c4ccco4)cc23)c1	-13%	.	.	-5%	?	7%	-2%	-9%
COC(=O)c1ccccc1NC(=O)Cn1nnc(-c2ccc3c(c2)OCO3)n1	1%	-17	21%	2%	-20%	0%	.	.
O=C(O)c1cc([N+](=O)[O-])ccc1N1CCC(Cc2ccccc2)CC1	4%	-15	11%	-41%	-26%	?	.	.
c1cncc(CNc2ncnc3ccc(-c4ccco4)cc23)c1	8.9µM*	.	.	1%	?	?	2.8µM*	8.9µM*
O=C(CSc1n[nH]c(-c2ccccc2Cl)n1)N1CCN(c2ccccc2)CC1	1%	37	.	.	.	.	.	.
CN(Cc1ccco1)c1ncnc2ccc(-c3cccc(Cl)c3)cc12	-18%	.	.	-12%	6.6µM*	9.3µM*	1.4µM*	1.6µM*
Cc1csc(CNc2ncnc3ccc(-c4cccc(Cl)c4)cc23)c1	-4%	-3	.	-23%	7.4µM*	2.3µM*	13µM*	?
CN(Cc1ccco1)c1ncnc2ccc(-c3ccc4c(c3)OCO4)cc12	-7%	33	.	4%	?	?	0.063µM*	0.05µM*
